Source: PubChem
AmpC inh no detg – blocks E. coli AmpC beta-lactamase in detergent-free assay | P00811 | AmpC nitrocefin hydrolysis, absorbance 480 nm, 0.0001% Triton | 0.52% of 330,000 active | AID 485341 | Potency, µM (titrated, usually from 57.1 µM), hits mostly inhibitors; note: nearly all actives have a fitted effect of over 20% in size
Target sequence (P00811 whole entry, looked up): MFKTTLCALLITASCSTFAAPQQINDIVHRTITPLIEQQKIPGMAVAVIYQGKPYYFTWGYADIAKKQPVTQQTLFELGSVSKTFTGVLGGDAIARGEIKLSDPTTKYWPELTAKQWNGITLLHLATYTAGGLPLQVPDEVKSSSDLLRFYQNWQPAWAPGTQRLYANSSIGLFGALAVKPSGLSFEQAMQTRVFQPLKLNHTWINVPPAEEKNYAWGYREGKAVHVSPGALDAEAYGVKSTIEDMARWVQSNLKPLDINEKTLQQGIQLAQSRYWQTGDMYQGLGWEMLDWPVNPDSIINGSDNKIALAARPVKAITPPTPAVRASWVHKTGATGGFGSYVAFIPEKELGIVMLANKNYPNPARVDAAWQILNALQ
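AmpC (5.3 nM in the dispensed reagent) in 20 mM phosphate pH 7.0 with 0.01% (detergent screen) or 0.0001% Triton X-100 was preincubated with compounds for 15 min at room temperature. Nitrocefin was then added from an 800 uM solution, and hydrolysis was followed at 480 nm.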
NS1 function inh – inhibitors of influenza NS1 protein function; Potency, µM (highest dose often 46.1 µM); 0.4% of 270,000 active; AID 2326; calls by dose curve; note: actives are rising curves; nearly all actives have a fitted effect of over 50% in size
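Recovery from NS1-induced slow growth read by OD600 in budding yeast switched to galactose assay medium (pH 6.0, -URA) at 1:100 dilution. Compound 23 nl per well; the matching strain lacking NS1 serves as control.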
Shiga inhibitor – Shiga toxin inhibition; Vero cells, Shiga toxin protein synthesis inhibition reporter; inhibition, % at 38.7 µM; 9.2% of 290,000 active; in the data active = inhibition mostly above about 28%, no sharp cut-off; inactive = mostly below about 43%
AmpC detergent – inhibitors of E. coli AmpC beta-lactamase with detergent; AmpC hydrolysis of nitrocefin, absorbance 480 nm, 0.01% Triton; 0.041% of 370,000 active; Potency, µM (top dose mostly 114 µM), actives largely listed as inhibitors; note: nearly all actives have a fitted effect of over 25% in size
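20 mM phosphate pH 7.0 + 0.01% (detergent screen) or 0.0001% Triton X-100; 5.3 nM AmpC reagent; cpd preinc 15 min RT; nitrocefin (800 uM stock) to start; A480 q20 s × 4 min; Activity was normalised to no-enzyme and no-compound control wells.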
CHX counter – counter-screen hit for Shiga toxin inhibitors, cycloheximide; cell reporter, cycloheximide protein synthesis inhibition counterscreen; max response, %; 12% of 300,000 active; in the data active = max response mostly above about 13%, no sharp cut-off; inactive = mostly below about 14%; note: read at 38.3 µM for the half of the compounds with a filed dose
A number is an active result; – = inactive; ? = inconclusive; · = not tested or not shown; + = active, no number; [ ] = dose if it differs, or a comment. This is one part of a sample in which hits are shown more often than they occur. Unless noted, calls come from the whole dose curve; as a rule, active = well fitted curve in the direction sought with a large enough effect; inconclusive = small, poorly fitted or top-dose-only effect, or another doubt; inactive = no such curve, though single readings can be large; an effect the other way counts as inactive or inconclusive.

SMILES	AmpC inh no detg	NS1 function inh	Shiga inhibitor	AmpC detergent	CHX counter
CCC(=O)N1CCc2cc(CNS(=O)(=O)c3ccccc3F)ccc21	·	·	·	–	·
O=C(CSC(=S)N1CCCCC1)c1ccccc1	–	–	–	–	23
C=CCNc1nc(C(=O)OCC(=O)N(Cc2ccccc2)C(C)C)cs1	–	·	·	–	·
CCc1ccc(NC(=O)CSc2nc3ccccc3nc2N2CCCC2)cc1	–	?	–	–	–
COc1ccc(C(=O)CC(=O)C(=O)Nc2cccc(F)c2)cc1	–	–	50	–	19
O=C(Nc1nc2ccc(Cl)cc2s1)c1ccc(Br)o1	–	–	87	–	34
C=CCNC(=O)NC(=S)c1ccccc1	–	–	–	–	23
O=C(NNc1nc2ccccc2s1)c1ccccc1F	–	–	59	–	29
O=C(/C=C/c1ccco1)Nc1nc(-c2ccccc2)cs1	–	–	118	?	86
CC1COC(=O)O1 (stereo not drawn)	·	·	–	·	–
Cc1ccc(OCc2cnc(Cl)s2)c(C)c1	–	–	146	–	36
CCc1ccc(NC(=O)NCc2ccc3c(c2)OCO3)cc1	–	–	–	?	–
Cn1ccsc1=NC(=O)c1ccc(S(C)(=O)=O)cc1	–	–	37	–	–
FC(F)Oc1ccc(NC(=S)NCc2ccccc2)cc1	–	–	37	–	11
Cc1cc(O)ccc1N/C=C1\CCCC1=O	–	–	42	–	13
CCOC(=O)c1cnc2c(C)cc(C)cc2c1NCCN1CCOCC1	·	·	·	–	·
O=C(O)c1cccc(NC(=O)C2CCCO2)c1 (stereo not drawn)	–	–	–	–	–
CC1CCC(N2CC(=O)N(C3CCCCC3)C(c3ccc(Cl)cc3)C2=O)CC1 (stereo not drawn)	·	·	·	–	·
CCOC(=O)c1c(C)c(-c2ccccc2)n(CC(=O)Nc2cccc(C)c2C)c1C	·	·	·	–	·
O=C(Nc1cccc(Cl)c1)c1nc[nH]c1C(=O)N1CCc2ccccc2C1	–	·	·	–	·
O=C(CCCOc1ccccc1)Nc1ccncc1	–	–	–	?	–
S=C(Nc1ccccc1)N1CCCCCCC1	–	–	–	–	–
Cc1ccc(S(=O)(=O)CCc2nc3ccccc3s2)cc1	–	–	–	–	–
CC1=CC(C)(C)Nc2ccc(OC(=O)CN3C(=O)c4ccccc4C3=O)cc21	–	–	55	?	35
N#Cc1c(NC(=O)c2cccnc2)sc2c1CCC2	–	–	–	–	19.4
SMILES	AmpC inh no detg	NS1 function inh	Shiga inhibitor	AmpC detergent	CHX counter
Cc1ccccc1NCCC(=O)Nc1ccc(F)cc1	–	–	–	–	16
CCOc1ccc2nc(SCC(=O)c3ccccc3)sc2c1	–	–	91.0	?	43.1
CCSc1nnc2n(-c3cccc(C)c3)c(=O)c3c4c(sc3n12)CCCC4	·	·	·	–	·
O=C(N/N=C/c1ccccc1F)c1cccc(NC(=O)c2ccccc2Cl)c1	–	–	56	–	26
Nc1c(Br)cc(Br)c2cccnc12	·	·	–	·	–
COc1ccc(Nc2c3c(nc4nncn24)CCC3)cc1Cl	·	·	·	–	·
Cc1ccc(N/N=C(\C#N)C(=O)c2ccsc2)cc1	–	–	–	–	21.0
Cc1nc(-c2ccncc2)sc1C(=O)Nc1ccc(Cl)cc1	–	–	–	–	–
C=C1CC2COC(=O)C2(Cc2ccc3ccccc3c2)C1 (stereo not drawn)	·	·	–	·	–
COc1cc(C(=O)NCc2nc3cccnc3n2Cc2ccc(C)cc2)cc(OC)c1OC	·	·	·	–	·
CN(C)/C=C/C(=O)c1cnc(-c2ccccc2)s1	–	·	103.7	–	52.3
CCN(CC)CCCNC(=O)c1cnc(SC)nc1-c1ccccc1	·	·	·	–	·
O=C(N/N=C/c1ccc[nH]1)c1cccc(Br)c1	–	–	+	–	31
CCCSc1nsc(NC(=O)Nc2ccc(F)cc2F)n1	–	–	36.3	?	22.9
S=c1[nH]nc(Nc2ccc(Cl)cc2)s1	–	–	–	–	–
CC1S/C(=N/N=C/c2ccco2)N(Cc2ccccc2)C1=O (stereo not drawn)	–	–	99	–	35
Cc1ccc(-n2cnnn2)cc1Cl	–	·	–	–	–
CC1CN(C(=O)c2ccc(COc3ccc(C(C)C)cc3)o2)CC(C)O1 (stereo not drawn)	–	–	195.5	–	54.2
CC(C)c1ccc(NC(=O)CSc2nc3ccccc3nc2N2CCCC2)cc1	–	?	16	–	–
O=C(COc1ccc(Cl)cc1)OCc1csc(Nc2ccccc2)n1	–	–	–	?	–
C/C(=N\NC(=O)c1cc(Br)ccc1O)c1ccccn1	?	–	41	?	28
O=C(NCc1ccc(F)cc1)C1CCCN(S(=O)(=O)c2ccc(Br)s2)C1 (stereo not drawn)	–	–	55	?	–
O=C(O)c1cnn(-c2nc(-c3ccc(Cl)cc3)cs2)c1C(F)(F)F	–	–	82	–	53
N#C/C(=C\c1cccnc1)c1nc2ccccc2[nH]1	–	–	57.4	–	36.2
O=C(CSc1nnc(-c2ccco2)o1)c1ccccc1	–	–	–	?	32.9
SMILES	AmpC inh no detg	NS1 function inh	Shiga inhibitor	AmpC detergent	CHX counter
COc1cc(C(C)=O)ccc1OCc1cc(C(=O)N(C)CCC2CCCCO2)no1 (stereo not drawn)	–	–	100.6	–	52.9
O=C(NCCN1CCOCC1)c1ccc(Cl)cc1	–	–	–	–	–
CCOC(=O)c1csc(NC(=O)c2ccc(OC)c(OC)c2)n1	–	–	–	?	–
CC1CCN(c2nn3c(=O)c(C(=O)NC(C)C)cnc3s2)CC1	·	·	·	–	·
Clc1ccc(OCc2nc(-c3ccncc3)no2)cc1	–	–	–	?	31.0
N=c1ccn2c(n1)O[C@H]1[C@@H](O)[C@@H](CO)O[C@H]12	·	–	·	·	·
CCc1nc2ccc(C(=O)NCc3cc(OC)ccc3OC)cc2nc1CC	·	·	·	–	·
Cc1cccc(C(=O)NC2CCN(S(=O)(=O)c3ccccc3)CC2)c1	–	–	–	–	–
O=C(O)Cn1cc(C(=O)c2ccco2)c2ccccc21	–	–	–	–	–
Cc1cc(C)cc(NC(=O)C2CCCN(c3nnc(C)c4c(C)n(-c5ccccc5)nc34)C2)c1 (stereo not drawn)	·	·	·	–	·
Cc1ccc(-c2csc(NC(=O)c3c(C)noc3C)n2)cc1	–	·	·	–	·
Cc1nn(CC(=O)N2CCN(c3ccccc3F)CC2)c(=O)c2cccn12	·	·	·	–	·
CCOC(=O)c1nc2c(ccc3ccccc32)cc1C	–	–	42	–	17
O=C(CCc1nc(-c2ccccc2F)no1)NC1CCCCC1	–	–	–	?	8.6
CCCN1CCN(S(=O)(=O)c2ccc(-c3cc(C)no3)s2)CC1	–	–	–	–	–
